# Data reported in article PMC7862700, “An all-to-all approach to the identification of sequence-specific readers for epigenetic DNA modifications on cytosine”.
# Assays:
# Experiment in all cases: DAPPL (digital affinity profiling via proximity ligation, sequencing); 10 mM Tris-HCl pH 7.5, 50 mM NaCl, 1 mM DTT, 4% glycerol, room temperature, 30 min; GST-TFs on glutathione beads, 16-mer random dsDNA library, 0.1% formaldehyde crosslink after washing; high values mean tight binding
# [1] = biological target: T1, FEV (Homo sapiens, UniProt Q99581 1-238); conditions: protein: recombinant; tags: N-terminal GST; dsDNA, one strand shown
# T1 sequence: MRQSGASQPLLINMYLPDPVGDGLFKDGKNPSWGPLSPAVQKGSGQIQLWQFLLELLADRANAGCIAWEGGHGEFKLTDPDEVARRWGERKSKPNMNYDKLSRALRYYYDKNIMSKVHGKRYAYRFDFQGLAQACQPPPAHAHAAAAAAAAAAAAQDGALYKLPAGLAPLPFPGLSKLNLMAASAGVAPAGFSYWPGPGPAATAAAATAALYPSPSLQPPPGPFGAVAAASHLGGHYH
# How it was run: (§1)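 Pools of DNA-barcoded human transcription factors, expressed in yeast as GST fusions on glutathione beads and combined with a tag-only sample, were incubated with 200 nmole of a 16-mer random double-stranded DNA library. Incubation took 30 min at room temperature in Tris/NaCl/DTT/glycerol buffer and was followed by washing, 0.1% formaldehyde crosslinking, proximity ligation (BsaI/T4 ligase, 1 h, 37 °C), PCR amplification and sequencing on an Illumina NextSeq500. Binding signal is the ratio of a hexamer's read frequency for a factor to its frequency for the tag-only sample.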
# [2] = biological target: ETV5 (Homo sapiens, UniProt P41161 1-510); conditions: protein: recombinant; tags: N-terminal GST; dsDNA, one strand shown
# Sequence of ETV5 (P41161 whole entry): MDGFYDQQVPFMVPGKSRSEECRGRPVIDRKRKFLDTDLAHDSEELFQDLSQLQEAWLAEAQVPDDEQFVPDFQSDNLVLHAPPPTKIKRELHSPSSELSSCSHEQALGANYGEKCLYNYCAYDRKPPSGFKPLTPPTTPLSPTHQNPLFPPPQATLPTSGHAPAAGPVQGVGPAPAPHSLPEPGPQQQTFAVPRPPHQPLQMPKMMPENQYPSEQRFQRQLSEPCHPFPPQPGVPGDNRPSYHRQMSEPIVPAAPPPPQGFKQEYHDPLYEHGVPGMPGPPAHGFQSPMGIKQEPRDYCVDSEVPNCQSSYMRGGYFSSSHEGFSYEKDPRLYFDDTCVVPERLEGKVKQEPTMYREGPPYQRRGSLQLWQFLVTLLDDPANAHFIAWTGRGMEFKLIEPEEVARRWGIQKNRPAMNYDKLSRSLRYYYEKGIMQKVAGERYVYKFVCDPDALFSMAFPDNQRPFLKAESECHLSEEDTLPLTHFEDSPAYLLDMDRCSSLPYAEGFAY
# How it was run: as §1
# [3] = biological target: HSF1 (Homo sapiens, UniProt Q00613 1-529); conditions: protein: recombinant; tags: N-terminal GST; chain copies: 3; dsDNA, one strand shown
# Sequence of HSF1 (Q00613 whole entry): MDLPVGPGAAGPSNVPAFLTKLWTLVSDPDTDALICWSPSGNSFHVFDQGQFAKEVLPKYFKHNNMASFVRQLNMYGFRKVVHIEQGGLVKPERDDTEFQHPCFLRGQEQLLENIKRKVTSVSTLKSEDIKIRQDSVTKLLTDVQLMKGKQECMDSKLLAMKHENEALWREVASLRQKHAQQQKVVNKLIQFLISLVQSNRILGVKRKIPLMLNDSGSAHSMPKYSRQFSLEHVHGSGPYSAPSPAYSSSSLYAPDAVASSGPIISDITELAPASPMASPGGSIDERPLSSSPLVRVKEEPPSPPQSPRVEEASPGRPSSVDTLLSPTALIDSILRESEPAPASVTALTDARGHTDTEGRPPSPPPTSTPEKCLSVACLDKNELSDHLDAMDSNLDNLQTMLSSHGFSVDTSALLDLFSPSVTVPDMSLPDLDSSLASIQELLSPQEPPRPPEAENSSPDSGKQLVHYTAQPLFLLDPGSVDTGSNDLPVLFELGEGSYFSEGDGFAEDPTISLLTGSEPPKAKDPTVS
# How it was run: as §1
# [4] = biological target: T2, SPIC (Homo sapiens, UniProt Q8N5J4 1-248); conditions: protein: recombinant; tags: N-terminal GST; dsDNA, one strand shown
# T2 sequence: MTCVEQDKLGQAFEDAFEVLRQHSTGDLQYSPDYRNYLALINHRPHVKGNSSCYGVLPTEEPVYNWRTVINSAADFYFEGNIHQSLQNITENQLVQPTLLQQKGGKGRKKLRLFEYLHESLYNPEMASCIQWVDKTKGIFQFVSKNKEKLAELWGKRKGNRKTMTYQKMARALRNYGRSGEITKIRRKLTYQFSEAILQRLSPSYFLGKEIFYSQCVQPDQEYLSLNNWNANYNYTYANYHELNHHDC
# How it was run: as §1
# [5] = biological target: ELF4 (Homo sapiens, UniProt Q99607 1-663); conditions: protein: recombinant; tags: N-terminal GST; dsDNA, one strand shown
# Sequence of ELF4 (Q99607 whole entry): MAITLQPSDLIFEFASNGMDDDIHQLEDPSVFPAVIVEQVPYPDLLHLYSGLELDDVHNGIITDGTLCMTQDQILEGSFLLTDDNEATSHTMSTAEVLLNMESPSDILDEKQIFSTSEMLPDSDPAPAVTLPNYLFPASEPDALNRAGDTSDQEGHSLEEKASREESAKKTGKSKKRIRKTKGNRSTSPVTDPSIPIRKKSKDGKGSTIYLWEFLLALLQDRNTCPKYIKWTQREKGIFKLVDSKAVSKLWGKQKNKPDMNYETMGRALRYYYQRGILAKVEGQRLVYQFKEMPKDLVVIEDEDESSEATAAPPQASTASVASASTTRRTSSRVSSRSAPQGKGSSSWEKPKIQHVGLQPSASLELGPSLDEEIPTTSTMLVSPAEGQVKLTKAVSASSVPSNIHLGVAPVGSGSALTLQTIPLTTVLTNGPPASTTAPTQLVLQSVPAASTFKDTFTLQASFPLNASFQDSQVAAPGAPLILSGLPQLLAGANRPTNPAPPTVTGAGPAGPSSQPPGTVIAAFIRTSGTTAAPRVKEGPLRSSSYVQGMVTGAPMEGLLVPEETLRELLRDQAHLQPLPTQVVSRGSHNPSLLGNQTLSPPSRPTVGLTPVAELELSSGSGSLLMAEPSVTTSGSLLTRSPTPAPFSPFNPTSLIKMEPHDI
# How it was run: as §1
# [6] = biological target: T3, ELK4 (Homo sapiens, UniProt P28324-2 1-405); conditions: protein: recombinant; tags: N-terminal GST; dsDNA, one strand shown
# T3 sequence: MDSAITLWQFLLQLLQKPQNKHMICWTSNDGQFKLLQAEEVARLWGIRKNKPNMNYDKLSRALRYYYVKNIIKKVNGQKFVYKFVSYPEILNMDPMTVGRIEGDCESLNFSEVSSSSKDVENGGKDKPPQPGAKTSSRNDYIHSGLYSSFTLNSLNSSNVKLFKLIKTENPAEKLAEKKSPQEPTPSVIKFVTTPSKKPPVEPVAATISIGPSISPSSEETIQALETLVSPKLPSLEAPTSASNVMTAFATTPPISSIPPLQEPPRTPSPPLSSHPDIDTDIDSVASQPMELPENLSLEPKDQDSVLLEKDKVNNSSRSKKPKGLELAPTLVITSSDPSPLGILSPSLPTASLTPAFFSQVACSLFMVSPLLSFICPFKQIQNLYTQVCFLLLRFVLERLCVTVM
# How it was run: as §1
# [7] = biological target: T4, ETV2 (Homo sapiens, UniProt O00321 1-342); conditions: protein: recombinant; tags: N-terminal GST; dsDNA, one strand shown
# T4 sequence: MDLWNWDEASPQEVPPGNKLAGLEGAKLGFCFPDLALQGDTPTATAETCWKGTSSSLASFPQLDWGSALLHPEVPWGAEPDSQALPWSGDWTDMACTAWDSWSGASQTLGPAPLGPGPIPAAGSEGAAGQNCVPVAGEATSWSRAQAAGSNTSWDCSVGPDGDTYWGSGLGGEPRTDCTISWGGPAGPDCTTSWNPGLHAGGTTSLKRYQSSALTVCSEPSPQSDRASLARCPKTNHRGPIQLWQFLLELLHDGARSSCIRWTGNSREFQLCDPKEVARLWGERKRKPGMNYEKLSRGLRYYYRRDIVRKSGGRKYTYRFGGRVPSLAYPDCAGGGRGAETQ
# How it was run: as §1
# [8] = biological target: T5, ELF3 (Homo sapiens, UniProt P78545 1-371); conditions: protein: recombinant; tags: N-terminal GST; dsDNA, one strand shown
# T5 sequence: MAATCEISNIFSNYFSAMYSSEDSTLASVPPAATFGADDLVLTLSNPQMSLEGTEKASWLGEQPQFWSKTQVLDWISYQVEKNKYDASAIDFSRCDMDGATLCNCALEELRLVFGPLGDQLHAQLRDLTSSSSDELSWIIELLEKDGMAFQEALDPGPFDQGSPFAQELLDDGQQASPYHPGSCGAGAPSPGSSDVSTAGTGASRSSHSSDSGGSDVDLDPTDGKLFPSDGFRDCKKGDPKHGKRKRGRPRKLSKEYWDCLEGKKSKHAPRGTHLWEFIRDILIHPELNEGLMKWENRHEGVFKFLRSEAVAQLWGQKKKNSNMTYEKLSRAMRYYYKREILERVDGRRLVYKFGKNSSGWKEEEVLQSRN
# How it was run: as §1
# [9] = biological target: CRX (Homo sapiens, UniProt O43186 1-299); conditions: protein: recombinant; tags: N-terminal GST; dsDNA, one strand shown
# Sequence of CRX (O43186 whole entry): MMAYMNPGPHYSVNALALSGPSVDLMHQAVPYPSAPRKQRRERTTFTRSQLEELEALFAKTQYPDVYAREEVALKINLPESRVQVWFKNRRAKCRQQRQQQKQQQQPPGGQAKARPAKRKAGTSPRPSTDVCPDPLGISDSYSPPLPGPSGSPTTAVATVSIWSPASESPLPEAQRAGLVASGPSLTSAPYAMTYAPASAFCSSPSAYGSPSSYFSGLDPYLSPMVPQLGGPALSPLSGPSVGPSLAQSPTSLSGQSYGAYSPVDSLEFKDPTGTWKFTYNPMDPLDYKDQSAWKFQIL
# How it was run: as §1
# [10] = biological target: ETV1 (Homo sapiens, UniProt P50549 1-477); conditions: protein: recombinant; tags: N-terminal GST; dsDNA, one strand shown
# Sequence of ETV1 (P50549 whole entry): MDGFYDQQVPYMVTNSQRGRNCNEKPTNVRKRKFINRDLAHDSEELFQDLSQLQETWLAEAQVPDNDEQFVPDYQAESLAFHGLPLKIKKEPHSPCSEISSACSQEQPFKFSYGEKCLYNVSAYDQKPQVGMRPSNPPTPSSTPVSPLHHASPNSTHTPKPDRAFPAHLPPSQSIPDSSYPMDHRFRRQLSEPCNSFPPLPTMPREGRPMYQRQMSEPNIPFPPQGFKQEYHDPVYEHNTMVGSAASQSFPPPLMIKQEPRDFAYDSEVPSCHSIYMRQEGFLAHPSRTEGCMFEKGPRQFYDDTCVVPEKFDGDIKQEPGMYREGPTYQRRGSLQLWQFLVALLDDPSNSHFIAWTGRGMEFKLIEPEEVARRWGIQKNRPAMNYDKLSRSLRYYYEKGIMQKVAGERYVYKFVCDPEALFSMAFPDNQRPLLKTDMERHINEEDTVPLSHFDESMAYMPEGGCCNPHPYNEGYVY
# How it was run: as §1
# [11] = biological target: T6, ERF (Homo sapiens, UniProt P50548 1-548); conditions: protein: recombinant; tags: N-terminal GST; dsDNA, one strand shown
# T6 sequence: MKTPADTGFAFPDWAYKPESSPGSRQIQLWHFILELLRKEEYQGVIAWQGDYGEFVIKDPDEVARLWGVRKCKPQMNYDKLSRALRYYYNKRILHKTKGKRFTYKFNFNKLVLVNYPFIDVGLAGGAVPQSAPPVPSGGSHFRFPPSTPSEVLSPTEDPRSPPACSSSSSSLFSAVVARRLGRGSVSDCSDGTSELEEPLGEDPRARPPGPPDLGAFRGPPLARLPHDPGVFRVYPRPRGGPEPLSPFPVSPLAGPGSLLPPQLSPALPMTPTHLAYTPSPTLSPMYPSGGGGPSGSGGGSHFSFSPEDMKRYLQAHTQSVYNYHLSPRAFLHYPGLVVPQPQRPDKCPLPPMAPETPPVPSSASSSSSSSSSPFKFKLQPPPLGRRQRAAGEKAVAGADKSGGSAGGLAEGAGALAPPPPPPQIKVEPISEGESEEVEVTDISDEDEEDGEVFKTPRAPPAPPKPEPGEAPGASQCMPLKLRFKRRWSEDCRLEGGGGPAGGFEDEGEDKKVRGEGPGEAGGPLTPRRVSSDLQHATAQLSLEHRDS
# How it was run: as §1
# [12] = biological target: T7, ETV3L (Homo sapiens, UniProt Q6ZN32 1-361); conditions: protein: recombinant; tags: N-terminal GST; dsDNA, one strand shown
# T7 sequence: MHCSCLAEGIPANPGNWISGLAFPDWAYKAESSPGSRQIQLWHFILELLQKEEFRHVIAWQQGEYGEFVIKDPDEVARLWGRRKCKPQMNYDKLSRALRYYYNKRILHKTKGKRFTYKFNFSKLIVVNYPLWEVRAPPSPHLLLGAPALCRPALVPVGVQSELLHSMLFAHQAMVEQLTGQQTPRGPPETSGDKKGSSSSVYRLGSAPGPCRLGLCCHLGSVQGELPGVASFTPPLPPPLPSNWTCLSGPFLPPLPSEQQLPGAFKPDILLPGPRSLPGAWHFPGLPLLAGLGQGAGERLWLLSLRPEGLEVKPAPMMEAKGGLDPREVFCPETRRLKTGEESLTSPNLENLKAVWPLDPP
# How it was run: as §1
# [13] = biological target: T8, ETS2 (Homo sapiens, UniProt P15036 1-469); conditions: protein: recombinant; tags: N-terminal GST; dsDNA, one strand shown
# T8 sequence: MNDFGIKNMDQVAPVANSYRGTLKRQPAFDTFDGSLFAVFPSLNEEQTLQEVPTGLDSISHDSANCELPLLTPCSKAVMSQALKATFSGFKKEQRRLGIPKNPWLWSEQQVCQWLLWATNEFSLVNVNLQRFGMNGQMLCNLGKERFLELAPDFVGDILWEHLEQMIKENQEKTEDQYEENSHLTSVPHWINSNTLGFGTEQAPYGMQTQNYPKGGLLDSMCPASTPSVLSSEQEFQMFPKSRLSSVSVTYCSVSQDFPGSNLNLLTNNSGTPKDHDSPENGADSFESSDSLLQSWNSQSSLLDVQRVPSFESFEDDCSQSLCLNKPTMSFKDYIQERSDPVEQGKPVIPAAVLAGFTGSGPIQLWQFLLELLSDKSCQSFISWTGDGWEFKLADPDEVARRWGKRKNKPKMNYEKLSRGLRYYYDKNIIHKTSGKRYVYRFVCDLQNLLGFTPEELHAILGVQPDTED
# How it was run: as §1
# [14] = biological target: T9, SPDEF (Homo sapiens, UniProt O95238 1-335); conditions: protein: recombinant; tags: N-terminal GST; dsDNA, one strand shown
# T9 sequence: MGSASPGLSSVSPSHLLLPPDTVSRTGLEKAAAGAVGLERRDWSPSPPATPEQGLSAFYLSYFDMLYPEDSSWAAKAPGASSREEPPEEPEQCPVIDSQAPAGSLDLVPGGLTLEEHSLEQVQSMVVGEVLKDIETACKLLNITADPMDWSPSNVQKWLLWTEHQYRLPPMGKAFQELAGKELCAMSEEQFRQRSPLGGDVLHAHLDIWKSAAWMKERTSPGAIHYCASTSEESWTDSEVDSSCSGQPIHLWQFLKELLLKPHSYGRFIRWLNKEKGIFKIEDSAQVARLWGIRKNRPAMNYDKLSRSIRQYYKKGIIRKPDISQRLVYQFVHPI
# How it was run: as §1
# [15] = biological target: T10, ETV7 (Homo sapiens, UniProt Q9Y603 1-341); conditions: protein: recombinant; tags: N-terminal GST; dsDNA, one strand shown
# T10 sequence: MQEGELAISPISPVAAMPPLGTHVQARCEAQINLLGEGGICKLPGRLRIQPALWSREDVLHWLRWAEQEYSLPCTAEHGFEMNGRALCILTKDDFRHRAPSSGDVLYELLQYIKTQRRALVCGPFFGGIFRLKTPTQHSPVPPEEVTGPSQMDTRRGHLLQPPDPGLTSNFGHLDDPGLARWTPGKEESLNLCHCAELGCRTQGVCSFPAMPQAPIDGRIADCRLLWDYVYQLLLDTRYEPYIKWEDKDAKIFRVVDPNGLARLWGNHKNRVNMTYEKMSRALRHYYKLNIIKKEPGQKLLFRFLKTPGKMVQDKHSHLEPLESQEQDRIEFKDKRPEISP
# How it was run: as §1
# [16] = biological target: T11, ELF5 (Homo sapiens, UniProt Q9UKW6-2 1-255); conditions: protein: recombinant; tags: N-terminal GST; dsDNA, one strand shown
# T11 sequence: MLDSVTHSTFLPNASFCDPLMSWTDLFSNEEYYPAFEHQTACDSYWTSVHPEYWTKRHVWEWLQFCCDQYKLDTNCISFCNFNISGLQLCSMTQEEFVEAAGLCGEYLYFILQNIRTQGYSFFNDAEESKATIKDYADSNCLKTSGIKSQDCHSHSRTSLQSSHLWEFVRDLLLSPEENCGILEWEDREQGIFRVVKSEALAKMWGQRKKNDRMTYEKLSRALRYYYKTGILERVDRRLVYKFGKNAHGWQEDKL
# How it was run: as §1
# [17] = biological target: T12, ETV3 (Homo sapiens, UniProt P41162-2 1-143); conditions: protein: recombinant; tags: N-terminal GST; dsDNA, one strand shown
# T12 sequence: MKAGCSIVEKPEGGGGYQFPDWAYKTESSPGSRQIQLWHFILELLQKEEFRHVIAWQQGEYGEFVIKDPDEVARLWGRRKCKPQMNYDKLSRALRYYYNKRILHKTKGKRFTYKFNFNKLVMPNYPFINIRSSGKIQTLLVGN
# How it was run: as §1
# [18] = biological target: ETV6 (Homo sapiens, UniProt P41212 1-452); conditions: protein: recombinant; tags: N-terminal GST; dsDNA, one strand shown
# Sequence of ETV6 (P41212 whole entry): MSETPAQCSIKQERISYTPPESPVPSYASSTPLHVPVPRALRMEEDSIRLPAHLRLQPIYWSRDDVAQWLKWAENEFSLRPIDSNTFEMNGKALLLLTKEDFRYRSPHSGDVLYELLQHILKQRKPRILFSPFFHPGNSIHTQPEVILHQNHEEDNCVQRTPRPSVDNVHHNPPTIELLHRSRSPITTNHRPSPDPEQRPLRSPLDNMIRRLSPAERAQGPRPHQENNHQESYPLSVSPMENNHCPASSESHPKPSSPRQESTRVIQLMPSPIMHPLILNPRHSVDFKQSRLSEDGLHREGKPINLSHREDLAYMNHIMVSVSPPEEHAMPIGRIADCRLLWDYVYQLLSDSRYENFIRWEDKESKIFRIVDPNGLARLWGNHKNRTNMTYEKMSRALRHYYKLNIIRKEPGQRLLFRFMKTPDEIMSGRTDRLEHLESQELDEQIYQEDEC
# How it was run: as §1
sequence,measurement,setting,value
ATCCAC,binding signal,[1],"1.14 fold enrichment (6-mer frequency, TF over GST control)"
same,binding signal,[2],"1.18 fold enrichment (6-mer frequency, TF over GST control)"
same,binding signal,[3],"1.36 fold enrichment (6-mer frequency, TF over GST control)"
same,binding signal,[4],"1.24 fold enrichment (6-mer frequency, TF over GST control)"
same,binding signal,[5],"1.22 fold enrichment (6-mer frequency, TF over GST control)"
same,binding signal,[6],"1.32 fold enrichment (6-mer frequency, TF over GST control)"
same,binding signal,[7],"1.23 fold enrichment (6-mer frequency, TF over GST control)"
same,binding signal,[8],"1.14 fold enrichment (6-mer frequency, TF over GST control)"
same,binding signal,[9],"1.48 fold enrichment (6-mer frequency, TF over GST control)"
same,binding signal,[10],"1.2 fold enrichment (6-mer frequency, TF over GST control)"
same,binding signal,[11],"1.27 fold enrichment (6-mer frequency, TF over GST control)"
same,binding signal,[12],"1.05 fold enrichment (6-mer frequency, TF over GST control)"
same,binding signal,[13],"1.2 fold enrichment (6-mer frequency, TF over GST control)"
same,binding signal,[14],"1.18 fold enrichment (6-mer frequency, TF over GST control)"
same,binding signal,[15],"1.18 fold enrichment (6-mer frequency, TF over GST control)"
same,binding signal,[16],"1.16 fold enrichment (6-mer frequency, TF over GST control)"
same,binding signal,[17],"1.14 fold enrichment (6-mer frequency, TF over GST control)"
same,binding signal,[18],"1.25 fold enrichment (6-mer frequency, TF over GST control)"
